# Counter-ions that a name gives are not always drawn.
# Key:
# Settings in all cases: treatment time: 24 h
# A549-ACTB-RAB5A [1] = assay: lowest phenotypically active concentration; higher = less potent
# Procedure, shortened: (§1)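 Fifteen gene-edited A549, HepG2 and WPMY1 reporter lines (BFP segmentation plus GFP and RFP/FusionRed markers) were treated at 0.3, 1, 3 or 9 µM for 24 h, four wells each, then imaged live. Live-cell features per well were normalised to DMSO control wells. Deviation required ≥3 of 4 wells beyond the 95th percentile of DMSO Euclidean distances, and reproducibility required median replicate Pearson correlation above the 95th percentile of non-replicates. Phenotypic activity needed both criteria.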
# A549-GM130-SQSTM1 [2] = assay: as above
# Procedure, shortened: as §1
# A549-TUBA1B-RELA [3] = assay: as above
# Procedure, shortened: as §1
# WPMY1-GM130-SQSTM1 [4] = assay: as above
# Procedure, shortened: as §1
# A549-ACTB-RAB5A [5] = assay: phenotypically active (imaging signature differs from DMSO and reproducible) at any of 0.3-9 uM (binary (1 = active, 0 = inactive)); higher = active
# Procedure, shortened: as §1
# A549-CANX-COX4 = assay: as above
# Procedure, shortened: as §1
# A549-GM130-SQSTM1 [6] = assay: as above
# Procedure, shortened: as §1
# A549-TP53BP1-CLTA = assay: as above
# Procedure, shortened: as §1
# A549-TUBA1B-RELA [7] = assay: as above
# Procedure, shortened: as §1
# HepG2-ACTB-RAB5A [8] = assay: as above
# Procedure, shortened: as §1
# HepG2-CANX-COX4 = assay: as above
# Procedure, shortened: as §1
# HepG2-GM130-SQSTM1 = assay: as above
# Procedure, shortened: as §1
# HepG2-TP53BP1-CLTA = assay: as above
# Procedure, shortened: as §1
# HepG2-TUBA1B-RELA = assay: as above
# Procedure, shortened: as §1
# WPMY1-ACTB-RAB5A = assay: as above
# Procedure, shortened: as §1
# WPMY1-CANX-COX4 = assay: as above
# Procedure, shortened: as §1
# WPMY1-GM130-SQSTM1 [9] = assay: as above
# Procedure, shortened: as §1
# WPMY1-TP53BP1-CLTA = assay: as above
# Procedure, shortened: as §1
# WPMY1-TUBA1B-RELA = assay: as above
# Procedure, shortened: as §1
# HepG2-ACTB-RAB5A [10] = assay: lowest phenotypically active concentration; higher = less potent
# Procedure, shortened: as §1
SMILES,lowest phenotypically active concentration (A549-ACTB-RAB5A [1]),lowest phenotypically active concentration (A549-GM130-SQSTM1 [2]),lowest phenotypically active concentration (A549-TUBA1B-RELA [3]),lowest phenotypically active concentration (WPMY1-GM130-SQSTM1 [4]),phenotypically active (A549-ACTB-RAB5A [5]),phenotypically active (A549-CANX-COX4),phenotypically active (A549-GM130-SQSTM1 [6]),phenotypically active (A549-TP53BP1-CLTA),phenotypically active (A549-TUBA1B-RELA [7]),phenotypically active (HepG2-ACTB-RAB5A [8]),phenotypically active (HepG2-CANX-COX4),phenotypically active (HepG2-GM130-SQSTM1),phenotypically active (HepG2-TP53BP1-CLTA),phenotypically active (HepG2-TUBA1B-RELA),phenotypically active (WPMY1-ACTB-RAB5A),phenotypically active (WPMY1-CANX-COX4),phenotypically active (WPMY1-GM130-SQSTM1 [9]),phenotypically active (WPMY1-TP53BP1-CLTA),phenotypically active (WPMY1-TUBA1B-RELA),lowest phenotypically active concentration (HepG2-ACTB-RAB5A [10])
CN1CCc2cccc3c2[C@H]1Cc1ccc(O)c(O)c1-3 [r(-)-apomorphine],9 µM,9 µM,9 µM,≤ 0.3 µM,1 (active),1 (active),1 (active),1 (active),1 (active),0 (inactive),0 (inactive),0 (inactive),0 (inactive),0 (inactive),1 (active),1 (active),1 (active),0 (inactive),1 (active),
C[C@@H](Nc1ncnc2[nH]c(-c3ccc(O)cc3)cc12)c1ccccc1 [PKI 166 hydrochloride],3 µM,3 µM,3 µM,3 µM,1 (active),1 (active),1 (active),1 (active),1 (active),0 (inactive),1 (active),0 (inactive),1 (active),1 (active),1 (active),1 (active),1 (active),1 (active),1 (active),
CNCCC(Oc1ccc(C(F)(F)F)cc1)c1ccccc1 (stereo not given) [fluoxetine],3 µM,9 µM,3 µM,9 µM,1 (active),0 (inactive),1 (active),1 (active),1 (active),0 (inactive),0 (inactive),0 (inactive),1 (active),1 (active),0 (inactive),0 (inactive),1 (active),0 (inactive),0 (inactive),
Cn1cc(C2=C(c3ccc(Cl)cc3Cl)C(=O)NC2=O)c2ccccc21,1 µM,≤ 0.3 µM,1 µM,≤ 0.3 µM,1 (active),0 (inactive),1 (active),1 (active),1 (active),0 (inactive),0 (inactive),1 (active),1 (active),0 (inactive),0 (inactive),1 (active),1 (active),1 (active),0 (inactive),
COc1cc(N2CCC(N)CC2)ccc1Nc1ncc(Cl)c(-c2c[nH]c3ccccc23)n1,3 µM,≤ 0.3 µM,1 µM,1 µM,1 (active),0 (inactive),1 (active),1 (active),1 (active),1 (active),1 (active),1 (active),1 (active),1 (active),1 (active),1 (active),1 (active),1 (active),1 (active),3 µM
Cc1ccc(NC(=O)c2cccc(N(C)C)c2)cc1NC(=O)c1ccc(O)cc1,3 µM,3 µM,3 µM,,1 (active),0 (inactive),1 (active),1 (active),1 (active),0 (inactive),0 (inactive),0 (inactive),0 (inactive),0 (inactive),1 (active),0 (inactive),0 (inactive),0 (inactive),0 (inactive),
O=C([C@H](Cc1cccc(C(F)(F)F)c1)NS(=O)(=O)c1cc(F)c2c(c1)CCNC2)N1CCCC1 [(S)-PFI 2 hydrochloride],9 µM,9 µM,,,1 (active),0 (inactive),1 (active),0 (inactive),0 (inactive),0 (inactive),0 (inactive),0 (inactive),0 (inactive),0 (inactive),0 (inactive),0 (inactive),0 (inactive),0 (inactive),0 (inactive),
O=C(O)C[C@H](O)C[C@H](O)/C=C/c1c(C2CC2)nc2ccccc2c1-c1ccc(F)cc1 [Pitavastatin calcium],1 µM,9 µM,,≤ 0.3 µM,1 (active),0 (inactive),1 (active),1 (active),0 (inactive),1 (active),1 (active),1 (active),1 (active),1 (active),1 (active),1 (active),1 (active),1 (active),1 (active),1 µM
CC(C)(C)c1ccc2cc(C#N)c(C#N)cc2c1,3 µM,3 µM,,,1 (active),0 (inactive),1 (active),0 (inactive),0 (inactive),0 (inactive),0 (inactive),0 (inactive),0 (inactive),0 (inactive),0 (inactive),0 (inactive),0 (inactive),0 (inactive),0 (inactive),
COc1ccc(CCNCc2ccc(OCc3ccc(Cl)nc3)c(OC)c2)cc1OC [SBE 13 hydrochloride],3 µM,9 µM,3 µM,9 µM,1 (active),0 (inactive),1 (active),1 (active),1 (active),1 (active),0 (inactive),0 (inactive),1 (active),1 (active),1 (active),1 (active),1 (active),1 (active),1 (active),9 µM
Cc1noc(C)c1Cn1cc(C#N)c2cc(Oc3ccc(NC(=O)[C@@H]4CCCN4)cc3)ccc21,9 µM,9 µM,9 µM,9 µM,1 (active),0 (inactive),1 (active),1 (active),1 (active),0 (inactive),0 (inactive),1 (active),1 (active),1 (active),1 (active),1 (active),1 (active),1 (active),1 (active),
NS(=O)(=O)c1nn2cc(-c3ccccc3)nc2s1,9 µM,9 µM,,9 µM,1 (active),0 (inactive),1 (active),1 (active),0 (inactive),1 (active),1 (active),1 (active),0 (inactive),1 (active),1 (active),0 (inactive),1 (active),1 (active),1 (active),9 µM
Clc1ccccc1C(c1ccccc1)(c1ccccc1)n1ccnc1 [Clotrimazole],9 µM,9 µM,,9 µM,1 (active),0 (inactive),1 (active),1 (active),0 (inactive),1 (active),1 (active),0 (inactive),0 (inactive),0 (inactive),0 (inactive),1 (active),1 (active),0 (inactive),0 (inactive),9 µM
O=S(=O)(c1cccc2cnccc12)N1CCCNCC1 [fasudil],3 µM,9 µM,3 µM,9 µM,1 (active),0 (inactive),1 (active),1 (active),1 (active),1 (active),1 (active),1 (active),1 (active),1 (active),1 (active),1 (active),1 (active),0 (inactive),1 (active),9 µM
COc1ccccc1OCCNCC(O)COc1cccc2[nH]c3ccccc3c12 (stereo not given) [Carvedilol],9 µM,9 µM,9 µM,3 µM,1 (active),0 (inactive),1 (active),1 (active),1 (active),1 (active),1 (active),1 (active),1 (active),1 (active),1 (active),1 (active),1 (active),1 (active),1 (active),9 µM
Cc1noc(C)c1-c1ccc2c(c1)nc(CCc1ccc(OCCCN(C)C)cc1)n2CCN1CCOCC1,9 µM,3 µM,3 µM,9 µM,1 (active),0 (inactive),1 (active),1 (active),1 (active),1 (active),1 (active),1 (active),1 (active),1 (active),1 (active),1 (active),1 (active),1 (active),1 (active),9 µM
COc1c(C=O)c(O)cc2c1C(=O)c1ccccc1C2=O [Damnacanthal],9 µM,3 µM,,3 µM,1 (active),0 (inactive),1 (active),1 (active),0 (inactive),1 (active),0 (inactive),1 (active),1 (active),0 (inactive),1 (active),1 (active),1 (active),1 (active),1 (active),9 µM
C[C@]1(O)C[C@@H](c2nc(-c3ccc4ccc(-c5ccccc5)nc4c3)c3c(N)nccn32)C1 [linsitinib],1 µM,≤ 0.3 µM,3 µM,9 µM,1 (active),0 (inactive),1 (active),1 (active),1 (active),1 (active),1 (active),1 (active),1 (active),1 (active),1 (active),1 (active),1 (active),1 (active),0 (inactive),9 µM
Cc1cc(Nc2ccc(NC(=O)c3ccc(Nc4ccnc5ccccc45)cc3)cc2)nc(N)n1,1 µM,1 µM,1 µM,1 µM,1 (active),0 (inactive),1 (active),1 (active),1 (active),1 (active),0 (inactive),1 (active),1 (active),1 (active),1 (active),0 (inactive),1 (active),1 (active),1 (active),9 µM
N#C/C(=C(/N)Sc1ccc(N)cc1)c1ccccc1C(F)(F)F,3 µM,3 µM,,,1 (active),0 (inactive),1 (active),1 (active),0 (inactive),1 (active),1 (active),1 (active),1 (active),1 (active),0 (inactive),0 (inactive),0 (inactive),1 (active),0 (inactive),3 µM
CN1[C@@H]2CC[C@H]1C[C@@H](OC(c1ccccc1)c1ccccc1)C2 [benztropine],9 µM,9 µM,9 µM,9 µM,1 (active),0 (inactive),1 (active),1 (active),1 (active),1 (active),1 (active),0 (inactive),1 (active),1 (active),0 (inactive),1 (active),1 (active),0 (inactive),1 (active),9 µM
C[C@H]1Oc2cc(cnc2N)-c2c(nn(C)c2C#N)CN(C)C(=O)c2ccc(F)cc21,3 µM,1 µM,1 µM,,1 (active),0 (inactive),1 (active),1 (active),1 (active),1 (active),1 (active),1 (active),1 (active),1 (active),0 (inactive),0 (inactive),0 (inactive),1 (active),0 (inactive),3 µM
